Test results reported in PubChem BioAssay (NCI).
This is part of a sample that, as a whole, favours compounds with a hit. Of some 83,000 tested, about 20% had one in any assay.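 Values shown are percent growth following 48 h exposure of cells in 96-well plates to a single concentration of compound; below 10 was considered active.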 Active and inactive are the calls of the source.

What was measured:
Assay in all cases: NCI-60 one-dose screen, 48 h (100 = growth as untreated, 0 = no growth, -100 = all killed)
Conditions in all cases: 10 µM unless noted
SR leukemia = tested on: SR leukemia
RPMI-8226 leukemia = tested on: RPMI-8226 leukemia
OVCAR-8 ovarian = tested on: OVCAR-8 ovarian
OVCAR-5 ovarian = tested on: OVCAR-5 ovarian
OVCAR-4 ovarian = tested on: OVCAR-4 ovarian
SK-OV-3 ovarian = tested on: SK-OV-3 ovarian
IGROV1 ovarian = tested on: IGROV1 ovarian
OVCAR-3 ovarian = tested on: OVCAR-3 ovarian
HS 578T breast = tested on: HS 578T breast
NCI/ADR-RES ovarian = tested on: NCI/ADR-RES ovarian

Measured: growth

Cc1nn(-c2ccccc2)c2ncnc(N/N=C/c3ccccc3)c12
inactive: SR leukemia 98.1% | RPMI-8226 leukemia 105% | OVCAR-8 ovarian 96.7% | OVCAR-5 ovarian 97.5% | OVCAR-4 ovarian 80.4% | SK-OV-3 ovarian 102% | IGROV1 ovarian 81.9% | OVCAR-3 ovarian 83.5% | HS 578T breast 103% | NCI/ADR-RES ovarian 93%

O=C(CCn1c[n+](CC(=O)c2ccc(F)cc2)c2ccccc21)Nc1cccc2cccnc12
inactive: SR leukemia 79.5% | RPMI-8226 leukemia 35.1% | OVCAR-8 ovarian 86.9% | OVCAR-5 ovarian 79.6% | OVCAR-4 ovarian 52.3% | SK-OV-3 ovarian 88.2% | IGROV1 ovarian 39.4% | OVCAR-3 ovarian 55.4% | HS 578T breast 84.5% | NCI/ADR-RES ovarian 96.5%

CCn1c(SCC(=O)Nc2cccc(C(=O)/C=C/c3ccc(Br)cc3)c2)nc2ccccc2c1=O
inactive: SR leukemia 74.3% | OVCAR-8 ovarian 96.4% | OVCAR-5 ovarian 95.8% | OVCAR-4 ovarian 93% | SK-OV-3 ovarian 106% | IGROV1 ovarian 86.8% | OVCAR-3 ovarian 90.7% | HS 578T breast 98.3% | NCI/ADR-RES ovarian 89.6%
active: RPMI-8226 leukemia 5.53%

CC(=O)C1=C(C)NC(NNC(N)=S)=NC1c1ccccc1 (stereo not given)
inactive: SR leukemia 112% | RPMI-8226 leukemia 108% | OVCAR-8 ovarian 107% | OVCAR-5 ovarian 90% | OVCAR-4 ovarian 78% | SK-OV-3 ovarian 104% | IGROV1 ovarian 77.9% | OVCAR-3 ovarian 111% | HS 578T breast 103% | NCI/ADR-RES ovarian 108%

CC1(C)NCCC[C@]2(C)[C@H]3C/C(=N\O)C4[C@@H]5C[C@@](C)(CO)CC[C@]5(C)CC[C@@]4(C)[C@]3(C)CC[C@@H]12 (stereo not given in full)
inactive: SR leukemia 81.2% | RPMI-8226 leukemia 111% | OVCAR-8 ovarian 98.4% | OVCAR-5 ovarian 104% | OVCAR-4 ovarian 99.4% | SK-OV-3 ovarian 107% | IGROV1 ovarian 96.5% | OVCAR-3 ovarian 109% | HS 578T breast 98.6% | NCI/ADR-RES ovarian 98.1%

CCCCCc1ccc(S(=O)(=O)Nc2cccc(-c3csc(NC(=O)CN4CCN(C)CC4)n3)c2)cc1
active: SR leukemia -4.74% | RPMI-8226 leukemia 5.62%
inactive: OVCAR-8 ovarian 95.9% | OVCAR-5 ovarian 105% | OVCAR-4 ovarian 81.4% | SK-OV-3 ovarian 90.6% | IGROV1 ovarian 83.8% | OVCAR-3 ovarian 75.3% | HS 578T breast 82.1% | NCI/ADR-RES ovarian 93.1%

CS(=O)(=O)c1ccc(-n2cc(/C=N/O)c(-c3ccccc3)n2)cc1
inactive: SR leukemia 30.3% | RPMI-8226 leukemia 70.9% | OVCAR-8 ovarian 84.2% | OVCAR-5 ovarian 98.6% | OVCAR-4 ovarian 77.6% | SK-OV-3 ovarian 109% | OVCAR-3 ovarian 94.4% | HS 578T breast 95.4% | NCI/ADR-RES ovarian 84.4%
active: IGROV1 ovarian -26.2%

O=C(CN1CCN(c2cc(=O)[nH]c3ccc(F)cc23)CC1)Nc1ccc(Cl)cc1
inactive: SR leukemia 84.3% | RPMI-8226 leukemia 104% | OVCAR-8 ovarian 33.3% | OVCAR-5 ovarian 86.2% | OVCAR-4 ovarian 29.7% | SK-OV-3 ovarian 65.1% | IGROV1 ovarian 67.1% | OVCAR-3 ovarian 60.5% | HS 578T breast 34.6% | NCI/ADR-RES ovarian 76%

C#CCn1cccc1CNc1ccc(OC)cc1
active: SR leukemia -36.1% | RPMI-8226 leukemia -58.8% | OVCAR-8 ovarian -28% | OVCAR-5 ovarian -89.5% | OVCAR-4 ovarian -63.8% | SK-OV-3 ovarian -63.5% | IGROV1 ovarian -68.5% | OVCAR-3 ovarian -84.7% | HS 578T breast -40% | NCI/ADR-RES ovarian -53.1%

CCCCCc1ccc(S(=O)(=O)Nc2cccc(-c3csc(NCCN4CCN(C)CC4)n3)c2)cc1
active: SR leukemia -6.54% | RPMI-8226 leukemia -21.4%
inactive: OVCAR-8 ovarian 94.2% | OVCAR-5 ovarian 94.1% | OVCAR-4 ovarian 84.5% | SK-OV-3 ovarian 92.4% | IGROV1 ovarian 79.9% | OVCAR-3 ovarian 68.1% | HS 578T breast 87% | NCI/ADR-RES ovarian 85.7%

COc1cc(/C=C2\C(=O)Nc3ccccc32)ccc1OCc1ccc(Cl)cc1
inactive: SR leukemia 93.8% | RPMI-8226 leukemia 97.5% | OVCAR-8 ovarian 102% | OVCAR-5 ovarian 101% | OVCAR-4 ovarian 99.1% | SK-OV-3 ovarian 111% | IGROV1 ovarian 102% | OVCAR-3 ovarian 106% | HS 578T breast 105% | NCI/ADR-RES ovarian 100%

O=S(=O)(NCCCNc1nccc(-c2[nH]c(-c3ccccc3)nc2-c2ccc(Cl)c(O)c2)n1)c1cccc2ccccc12
inactive: SR leukemia 17.8% | OVCAR-8 ovarian 27.1% | OVCAR-5 ovarian 67.1% | OVCAR-4 ovarian 56.9% | SK-OV-3 ovarian 68.5% | IGROV1 ovarian 28.7% | OVCAR-3 ovarian 18.7% | HS 578T breast 44% | NCI/ADR-RES ovarian 34.6%
active: RPMI-8226 leukemia 9.64%

N/C(=N\C(N)=N\c1nc2ccccc2s1)c1ccc(C(F)(F)F)cc1
inactive: RPMI-8226 leukemia 46.5% | OVCAR-8 ovarian 55.8% | OVCAR-5 ovarian 105% | OVCAR-4 ovarian 94.6% | SK-OV-3 ovarian 124% | IGROV1 ovarian 80.5% | OVCAR-3 ovarian 91.2% | HS 578T breast 86.9% | NCI/ADR-RES ovarian 30.4%
active: SR leukemia 9.02%

O=[N+]([O-])c1cc(/C=N/Nc2nc(N/N=C/c3ccc(Cl)c([N+](=O)[O-])c3)nc(N3CCCCC3)n2)ccc1Cl
active: RPMI-8226 leukemia -18.3% | OVCAR-3 ovarian -7.45%
inactive: SR leukemia 63.2% | OVCAR-8 ovarian 31% | OVCAR-5 ovarian 108% | OVCAR-4 ovarian 86.9% | SK-OV-3 ovarian 98.8% | IGROV1 ovarian 52.7% | HS 578T breast 53.8% | NCI/ADR-RES ovarian 30.2%
